The list is not random: actives were taken first. Their share in the collection is about 11%.
USP17 block – blocks human USP17 ubiquitin-rhodamine cleavage | A8MUK1 | purified USP17, Ub-rhodamine cleavage fluorescence, 3 h | inhibition, % at 50 µM | 47,000 tested, 6.5% active | AID 1645855
Target sequence (A8MUK1 whole entry, looked up): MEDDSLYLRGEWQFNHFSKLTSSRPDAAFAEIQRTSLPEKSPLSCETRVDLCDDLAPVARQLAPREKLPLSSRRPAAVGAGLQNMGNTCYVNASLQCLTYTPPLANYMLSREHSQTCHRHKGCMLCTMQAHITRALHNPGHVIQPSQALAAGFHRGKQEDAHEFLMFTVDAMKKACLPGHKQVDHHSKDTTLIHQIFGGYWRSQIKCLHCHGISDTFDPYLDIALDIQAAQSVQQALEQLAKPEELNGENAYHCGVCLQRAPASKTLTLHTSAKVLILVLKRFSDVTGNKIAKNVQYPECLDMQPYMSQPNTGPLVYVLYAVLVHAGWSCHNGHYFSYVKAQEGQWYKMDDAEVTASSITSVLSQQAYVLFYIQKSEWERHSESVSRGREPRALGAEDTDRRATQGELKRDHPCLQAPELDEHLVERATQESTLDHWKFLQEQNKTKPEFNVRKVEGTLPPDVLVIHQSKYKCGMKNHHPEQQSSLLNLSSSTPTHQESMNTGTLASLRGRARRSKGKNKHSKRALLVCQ
USP30 inh – human USP30 deubiquitinase inhibition. Q70CQ3. purified USP30, Ub-rhodamine cleavage fluorescence. inhibition, % at 25 µM. 47,000 tested, 5.3% active
USP28 block – inhibitors of human USP28 deubiquitinase | Q96RU2 | purified USP28, Ub-rhodamine cleavage fluorescence, 30 min | inhibition, % at 25 µM | 47,000 tested, 3% active
OTUD3 block – inhibitors of human OTUD3 deubiquitinase; Q5T2D3; purified OTUD3, Ub-rhodamine fluorescence, 2 h; inhibition, % at 25 µM; 47,000 tested, 0.7% active; AID 1645858
Numbers without * were called inactive; . = no result given. No stated cut-off is given here; in the data, active means inhibition above about 30%; inactive means the rest.

SMILES	USP17 block	USP30 inh	USP28 block	OTUD3 block
Cc1cc(C(=O)NCC2CCCO2)c2cccc(C)c2n1 (centres undefined)	-32	-50	-7	-10
Cc1ccc(NC(=O)c2cccc(-n3cnnn3)c2)cc1	11	15	6	8
O=C(Cn1c(=O)c2ccccc2c2ccccc21)Nc1ccc2c(c1)OCO2	53*	82*	31*	33*
Cc1ccc(-c2nc(Cn3cnc4sc(C)c(C)c4c3=O)cs2)cc1	.	-202	-61	-24
CCCCN1CC(C(=O)Nc2nnc(COc3ccc(Cl)cc3)s2)CC1=O (centres undefined)	-7	-39	-7	-4
COc1ccc(C)cc1NS(=O)(=O)c1ccc2c(c1)NC(=O)C(C)CS2 (centres undefined)	7	4	-14	-7
COc1ccc(C(CC(=O)Nc2ccc(Cl)cc2F)NC(=O)C(F)(F)F)cc1 (centres undefined)	31*	12	-6	2
COCC1CN(C(=O)c2ccncn2)Cc2cn(C)nc21 (centres undefined)	-20	-23	-8	-2
Cc1ccc(CNC(=O)CCc2nnc3c(=O)n(-c4cc(C)cc(C)c4)ccn23)cc1	24	-6	7	17
CN(C)CCN(Cc1ccc2c(c1)OCO2)C(=O)c1cc(-c2ccccc2F)no1	-24	-7	-18	0
COc1cc(Cl)ccc1Nc1ncc(C(=O)Nc2ccc3c(c2)OCO3)c2ccccc12	15	7	16	19
COC(=O)c1cc(NC(=O)/C=C/c2ccc(C(C)C)cc2)ccc1N1CCOCC1	-17	-22	23	-11
Cc1nn(-c2nc3ccccc3o2)c2c1C(c1cccc(F)c1F)CC(=O)N2 (centres undefined)	27	32*	16	22
Cn1c(=O)n(CC(=O)Nc2ccc(F)c(Cl)c2)c(=O)c2ccccc21	2	5	0	6
Cc1cc2cc3c(cc2n2c(=O)n(CCN4CCCC4)nc12)OCO3	47*	42*	10	4
Cc1ccc(C)c(NC(=O)Cn2c3ncccc3c(=O)n2-c2ccccc2)c1	.	45*	5	13
N#Cc1ccc(-c2ccc(OCC(=O)Nc3ccc4c(c3)CCC4)cc2)cc1	24	44*	41*	42*
O=C(NCc1cccnc1)c1c2c(NCC3CC3)ncnc2n2ccccc12	31*	-108	-30	-25
COc1ccc(Cc2nnc(Nc3ccccc3)[nH]c2=O)cc1	8	8	11	11
COc1cccc2cc(C(=O)Nc3nc(-c4ccncc4)cs3)oc12	31*	31*	15	32*
Cc1cccc(-c2noc(C(=O)NC3CCCCC3)n2)c1	15	21	16	13
CN1c2ccccc2-c2ccccc2C12C=Cc1cc([N+](=O)[O-])ccc1O2 (centres undefined)	-4	-26	5	-7
Cc1ccnc(N2CCCC(C(=O)Nc3ccc4c(c3)CCC4)C2)n1 (centres undefined)	-13	-57	-10	-7
CCC(CC)c1nnc(NC(=O)C2CC(=O)N(C(C)(C)C)C2)s1 (centres undefined)	-6	-3	2	0
O=C(c1ccc2c(c1)N(Cc1ccc(F)cc1)C(=O)c1ccccc1S2=O)N1CCN(c2ccccn2)CC1 (centres undefined)	16	40*	26	-1
SMILES	USP17 block	USP30 inh	USP28 block	OTUD3 block
c1ccc(-c2nnc(-c3cnc4onc(C5CC5)c4c3)o2)cc1	-14	-63	-22	-10
CN(C)C(=O)c1ccc(OC2CCN(C(=O)c3ccc(F)cc3)CC2)nc1	12	-48	3	2
Cc1ncc(CN2CCc3nc(-c4ccccn4)[nH]c(=O)c3C2)cn1	-60	-28	-16	7
O=C(COC(=O)c1ccccc1O)Nc1ccc2[nH]c(=O)[nH]c2c1	21	34*	28	6
O=C(Nc1nc2ccccc2s1)c1ccc2c(c1)C(=O)N(Cc1cccnc1)C2=O	58*	24	-3	1
CCOC(=O)c1cc(OCC(=O)Nc2ccc(C)cc2)c2cc(Cl)ccc2n1	19	5	2	18
Cc1ccncc1NC(=O)c1ncn2c1CN(C)S(=O)(=O)c1ccccc1-2	0	8	5	10
O=C(c1ccc(Cl)cc1)c1c[nH]cc1-c1c(F)cccc1Cl	32*	54*	19	6
COc1ccc(C(=O)CN2C(=O)c3ccccc3OC(c3ccccc3)C2=O)cc1 (centres undefined)	3	6	-2	4
Cc1ccc(NC(=O)c2sc3ncn(CC(=O)N4CCN(c5ccccn5)CC4)c(=O)c3c2C)c(Br)c1	59*	-63	-11	-17
O=C(c1cccc(C(F)(F)F)c1)N1CCSc2ccc(Cl)cc21	13	14	9	2
O=C(CC1Oc2ccccc2NC1=O)Nc1ccccc1Br (centres undefined)	59*	-16	-7	-19
CC(C)=CCc1ccc2[nH]cc(C3=C(O)C(=O)C(c4c[nH]c5ccccc45)=C(O)C3=O)c2c1	43*	-116	21	9
Cc1ccc(Nc2nc3c(S(=O)(=O)c4ccccc4)nnn3c3ccccc23)c(C)c1	24	29	-3	-18
CCOC(=O)c1nn(-c2ccc(F)cc2)c2c1CCCCC2	12	13	36*	8
CN1[C@@H](CCC(=O)N2CCN(c3ccccn3)CC2)CNC(=O)[C@@H]2[C@H]1CCN2C1CCCCC1	-55	-2	25	1
O=C(OCc1ccc(F)cc1)c1ccc2ccccc2n1	1	3	78*	-8
Cc1ccccc1C(=O)Nc1ccc(NC(=O)CN2CCOCC2)cc1	-17	-3	-20	-11
O=C(NCc1cccnc1)C1CCN(c2cc(N3CCOCC3)ncn2)CC1	11	43*	13	12
O=C(Nc1cc(F)c2nc(N3CCOCC3)ccc2c1)C1CC1	76*	-11	18	6
Cc1ccc(-c2nnc(NC(=O)C3CCCCC3)o2)c(C)c1	38*	6	4	3
COC[C@H]1O[C@@H](O[C@@H]2OC[C@@H]3O[C@]4(O[C@H]3[C@H]2OC(C)=O)O[C@H](C)[C@@](O)(C(C)=O)[C@@H]2OCO[C@H]24)[C@@H](OC)[C@@H](O)[C@@H]1O[C@@H]1O[C@H](C)[C@H](OC)[C@H](O[C@H]2C[C@@]3(C)O[C@@]4(C[C@@H](O)[C@H](O[C@H]5C[C@@H](O)[C@H](OC(=O)c6c(C)c(Cl)c(O)c(Cl)c6OC)[C@@H](C)O5)[C@@H](C)O4)O[C@@H]3[C@@H](C)O2)[C@H]1O	-17	-59	4	4
O=C(CSc1nc2ccccc2[nH]1)N1CCN(c2ccc(CN3CCOCC3)cn2)CC1	-9	-27	-14	-8
O=C(CSc1nnc(CNC(=O)c2ccccc2F)o1)Nc1ccc(OC(F)(F)F)cc1	63*	32*	9	-1
NC(=O)c1nnn(-c2ccc(NC(=O)c3ccc(F)c(F)c3)cc2)n1	64*	0	0	-1
CCn1cnc2ccc(C(=O)NC3CC3)cc2c1=O	8	1	62*	-4

Screening data as filed in PubChem BioAssay.
